Assay results as given in PubChem BioAssay AID2629 (Broad Institute, 2010).
The campaign covered roughly 320,000 compounds. About 1,900 (0.59%) were called active. Cut-off read from the data, not from the text of the source: active = inhibition mostly above about 10% (no sharp cut-off); inactive = mostly below about 6.7%. What follows is part of a selection rich in actives, with near analogues and random picks from the rest.

What follows are molecules tested against Protein LANA1 (Human herpesvirus 8 type P (isolate GK18)) (UniProt Q9QR71) (assay: blockers of LANA interaction with H2A/H2B – biochemical, FP readout, HTS, primary screen (AID 2629)). Conditions: cell-free LANA-H2A/H2B peptide, fluorescence polarization, stronger effect = higher value, concentration not given here.
Sequence of Protein LANA1 (Human herpesvirus 8 type P (isolate GK18)) (Q9QR71 whole entry, looked up): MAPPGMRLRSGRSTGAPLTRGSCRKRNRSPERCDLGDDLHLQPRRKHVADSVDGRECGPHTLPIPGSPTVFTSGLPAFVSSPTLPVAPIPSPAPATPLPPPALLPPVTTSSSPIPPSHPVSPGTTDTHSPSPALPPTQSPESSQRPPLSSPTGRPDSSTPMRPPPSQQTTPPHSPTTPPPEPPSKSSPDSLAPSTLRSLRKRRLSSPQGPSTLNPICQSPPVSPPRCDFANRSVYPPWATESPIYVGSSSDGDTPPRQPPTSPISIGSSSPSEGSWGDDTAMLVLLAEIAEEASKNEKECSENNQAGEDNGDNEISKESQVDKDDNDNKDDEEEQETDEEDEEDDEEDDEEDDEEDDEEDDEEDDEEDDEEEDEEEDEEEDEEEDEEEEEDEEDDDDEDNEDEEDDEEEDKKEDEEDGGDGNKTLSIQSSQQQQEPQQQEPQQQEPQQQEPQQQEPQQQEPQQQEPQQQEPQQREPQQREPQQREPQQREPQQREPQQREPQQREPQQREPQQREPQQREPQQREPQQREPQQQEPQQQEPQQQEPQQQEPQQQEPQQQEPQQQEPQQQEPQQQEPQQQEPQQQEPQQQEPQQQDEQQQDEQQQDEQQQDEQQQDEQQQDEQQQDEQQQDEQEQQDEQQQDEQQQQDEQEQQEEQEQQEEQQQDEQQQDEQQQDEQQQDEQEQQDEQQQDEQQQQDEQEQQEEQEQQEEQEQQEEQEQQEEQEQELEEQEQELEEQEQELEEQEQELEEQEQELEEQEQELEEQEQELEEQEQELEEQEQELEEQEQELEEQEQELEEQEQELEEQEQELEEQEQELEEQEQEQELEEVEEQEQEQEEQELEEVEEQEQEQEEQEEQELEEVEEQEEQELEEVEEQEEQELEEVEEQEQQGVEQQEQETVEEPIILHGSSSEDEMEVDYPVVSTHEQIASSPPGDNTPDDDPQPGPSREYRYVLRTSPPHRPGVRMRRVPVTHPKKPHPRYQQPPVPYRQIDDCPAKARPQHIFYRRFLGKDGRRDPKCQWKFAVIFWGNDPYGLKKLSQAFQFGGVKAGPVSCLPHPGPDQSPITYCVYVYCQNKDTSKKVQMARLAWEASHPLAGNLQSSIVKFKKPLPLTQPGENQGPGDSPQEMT

inhibition, inactive:
CCN1C(=O)[C@H]2[C@@H](c3ccc(C)cc3)N3C(=O)N(c4cccc(Br)c4)C(=O)[C@@]3(CC)[C@H]2C1=O -2.34%, O=C(Nc1cccnc1)c1ccc(Cl)c([N+](=O)[O-])c1 -2.67%, Nc1ccn(CC(=O)N2CCN(c3ccccn3)CC2)c(=O)n1 0.94%, CCC(=O)N(C)C(c1ccccc1Cl)c1nnnn1-c1c(C)cccc1C (configuration not stated) -0.0342%, CN(c1ccccc1)S(=O)(=O)c1ccc(Cl)c(C(=O)OCC(N)=O)c1 -3.79%, O=C(Nc1cccc(F)c1)NC1CCCCCCC1 0.578%, COCCCNC(=O)C1CC(=O)N(CCc2ccccc2)C1 (configuration not stated) 0.409%, Cc1ccc(NC(=O)C(C)Sc2nnc(C3CC3)n2C2CC2)cc1S(=O)(=O)N1CCOCC1 (configuration not stated) -1.97%, COc1ccccc1NC(=O)COC(=O)CNC(=O)C1CCCCC1 2.31%, CCOc1ccc2nc(N(CCCN(C)C)C(=O)c3ccc(C(=O)c4ccccc4)cc3)sc2c1 2.47%, O=C(c1cn2ccccc2n1)N1CCc2c([nH]c3ccccc23)C1c1ccccn1 (configuration not stated) 2.75%, COc1cc(N/C=C2\CC(=O)NC(C)=C2C#N)cc(OC)c1OC 1.67%, Oc1ccccc1CNc1ncc(Br)cc1Br -2.38%, CCn1c(SCC(=O)NC2CCCC2)nnc1-c1ccoc1C -2.52%, CC1(C(=O)O)CCC(C(=O)Nc2ccc(Cl)c(Cl)c2)C1(C)C (configuration not stated) -7.06%, COc1ccc(C(=O)NC(=S)N2CCCCC2c2cccnc2)cc1OC (configuration not stated) -0.0544%, Cc1cccc(N2CC(C)Cn3c2nc2c3c(=O)n(CC(=O)OCc3ccccc3)c(=O)n2C)c1 (configuration not stated) 0.536%, Cc1cccn2c(=O)c(/C=C(\C#N)S(=O)(=O)c3ccc(Cl)cc3)c(N3CCC(C(N)=O)CC3)nc12 -0.0722%, O=S(=O)(NC1CCCCC1N1CCC(O)CC1)c1ccc(Cl)cc1 (configuration not stated) -2.17%, C=C(C)CNC(=S)/N=c1\scc(C)n1CC 3.02%, Cc1ccc(S(=O)(=O)NC(C(=O)N2CCOCCOCCOCCOCC2)c2ccccc2)cc1 (configuration not stated) -3.32%, Cc1ccc(C)c(NC(=O)COC(=O)Cn2c(C)csc2=O)c1 -0.0986%, O=C(Nc1ccccc1C(=O)N1CCCCCC1)c1ccccc1Cl -5%, CCOc1c2ccc(C(=O)NCc3ccc(OC(F)(F)F)cc3)cc2nn1C -0.924%, O=C(COC(=O)c1n[nH]c2ccccc12)Nc1ccccc1Br -3.41%, CCOC(=O)Cn1c(-c2cccnc2Cl)nc2ccccc21 6.09%, CCOc1ncccc1C(=O)OCC(=O)NC1CC1 -3.51%, Cc1cccc(C(=O)NCC(=O)OCC(=O)N(C)CC(=O)Nc2ccccc2Cl)c1 -3.61%, Oc1ccc(-c2[nH]ncc2-c2nc3ccccc3s2)c(O)c1 3.42%, O=c1[nH]n2c(=O)c3c([nH]c2c1N=Nc1ccccc1)CCC3 -4.38%, Cc1ncoc1C(=O)N1CCCC(C(=O)c2ccc3c4c(cccc24)CC3)C1 (configuration not stated) 1.25%, CC(=O)Nc1ccc(Nc2cc(C)nc(Nc3ccc(NC(C)=O)cc3)n2)cc1 -0.44%, N/C(=N\c1nc2ccccc2o1)NC(=O)C(Cc1ccccc1)N1C(=O)c2ccccc2C1=O (configuration not stated) -0.102%, CN(c1ccccc1)S(=O)(=O)c1ccc(Cl)c(C(=O)OCC(=O)NCc2ccco2)c1 -3.84%, COc1ccc(CCNC(=O)C2CCCN(Cc3nc(-c4cccc(Cl)c4)oc3C)C2)cc1OC (configuration not stated) 2.76%, CCCN(CCC)CC(O)COc1ccccc1C(=O)Nc1ccccc1 (configuration not stated) -2.37%, CCOc1ccc(CCNC(=O)COC(=O)c2c(OC)cccc2OC)cc1OCC 1.41%, COc1ccc(-c2nc(N)sc2C2(O)C(=O)Nc3c(Br)cc(F)cc32)cc1OC (configuration not stated) -10.7%, C=CCN(c1ccc(Cl)cc1)S(=O)(=O)c1cccc(C(=O)OCC(=O)N(C)C)c1 -2.64%, FC(F)(F)c1nnc2c3ccccc3c(Cl)nn12 8.62%, COc1c(Br)cc2c(C)c(C(=O)N3CCOCC3)oc2c1Br -7.01%, COc1ccc(NC(=O)CC2C(=O)OCC3CCCCN32)cc1Cl (configuration not stated) 6.65%, COc1ccccc1Oc1ccc(S(=O)(=O)Nc2cccnc2)cc1 2.24%, Cc1ccc(CN(C(=O)c2sc3ccccc3c2Cl)C2CCS(=O)(=O)C2)cc1 (configuration not stated) 2.69%, CCN(CC)CCOc1ccc2c(c1)C(=NNC(=O)c1ccccn1)c1cc(OCCN(CC)CC)ccc1-2 -1.56%, O=C(NCCc1ccc(F)cc1)c1ccc2nccnc2c1 7.1%

inhibition, active:
O=C(CP(=O)(c1ccccc1)c1ccccc1)N1CCOCC1 14.6%, O=C(CSc1nc2ccccc2c(=O)n1CCCO)NC1CC1 635% [above what the read-out allows, likely interference], O=C(NCCCN1CCCCC1)C1CC(=O)N(CCc2ccccc2)C1 (configuration not stated) 15%, CCOc1c2ccc(C(=O)NCc3ccc4c(c3)OCO4)cc2nn1C 19.6%, COCCCNC(=S)N(CCN(C)C)Cc1cc2cc3c(cc2[nH]c1=O)OCCO3 9.12%, CC(=O)c1nnn(-c2ccc(Cl)cc2C#N)c1C 10.1%, Cc1cc(C)cc(Oc2nc3c(C)cccn3c(=O)c2/C=C(\C#N)C(=O)NC2CCS(=O)(=O)C2)c1 (configuration not stated) 18.8%, CC(C)C1N=C2c3ccccc3N=C(SCC(=O)c3ccc(O)c(O)c3)N2C1=O (configuration not stated) 13.1%, Cc1nc(C)c2c(c1C(F)(F)F)-c1ccccc1C2(F)F 11.7%, Cc1nc(NC(CC(C)C)C(=O)O)c2nc(C)oc2n1 (configuration not stated) 11.3%, CCN1CCN(C2CCCCC2NS(=O)(=O)c2ccc(Cl)cc2)CC1 (configuration not stated) 16.2%
